# Experimental data as given in the supplement of paper PMC9492666.
# Experiments:
# HCC1937 = experiment: relative cell viability, compound + RSL3, vs DMSO (fraction of DMSO control); higher = less growth inhibition; conditions: 72 h
# MDA-MB-231 = experiment: as above; conditions: 72 h
# 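Note: breast cancer cell viability read out with the CCK-8 kit after co-treatment of each compound with the ferroptosis inducer RSL3.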
Structure (SMILES),relative cell viability (HCC1937),relative cell viability (MDA-MB-231)
Cn1nc(C(=O)N(Cc2ccccc2)Cc2ccc(C(=O)O)cc2)c2c1-c1cc(Cl)ccc1OC2 [Nidufexor] + COC(=O)c1ccc([C@H]2c3[nH]c4ccccc4c3C[C@H](C(=O)OC)N2C(=O)CCl)cc1 [RSL3],0.488,0.673
C=CCc1ccc(O)c(-c2cc(CC=C)ccc2O)c1 [Magnolol] + COC(=O)c1ccc([C@H]2c3[nH]c4ccccc4c3C[C@H](C(=O)OC)N2C(=O)CCl)cc1 [RSL3],0.789,0.668
O=C(c1c2ccccc2cc2ccccc12)N1CCC(N2CCC[C@@H](C(=O)N3CCOCC3)C2)CC1 + COC(=O)c1ccc([C@H]2c3[nH]c4ccccc4c3C[C@H](C(=O)OC)N2C(=O)CCl)cc1 [RSL3],0.352,0.366
NC(N)=N/N=C/c1cccc(Cl)c1Cl [Raphin1 acetate] + COC(=O)c1ccc([C@H]2c3[nH]c4ccccc4c3C[C@H](C(=O)OC)N2C(=O)CCl)cc1 [RSL3],0.38,0.603
COc1ccc2c(c1)CCC1C2CCC2(C)C(NCCCCCCN3C(=O)C=CC3=O)CCC12 (configuration not stated) + COC(=O)c1ccc([C@H]2c3[nH]c4ccccc4c3C[C@H](C(=O)OC)N2C(=O)CCl)cc1 [RSL3],0.243,0.36
O=C(Nc1cccnn1)N1CCC(=Cc2cccc(Oc3ccc(C(F)(F)F)cn3)c2)CC1 + COC(=O)c1ccc([C@H]2c3[nH]c4ccccc4c3C[C@H](C(=O)OC)N2C(=O)CCl)cc1 [RSL3],0.686,0.601
Cc1ccc(CN(CC(O)COc2cccc3[nH]ccc23)C(C)(C)C)cc1 (configuration not stated) + COC(=O)c1ccc([C@H]2c3[nH]c4ccccc4c3C[C@H](C(=O)OC)N2C(=O)CCl)cc1 [RSL3],0.357,0.804
COc1cc(N2CCN(C)CC2)ccc1Nc1ncc2c(n1)N(C)c1ccccc1C(=O)N2 + COC(=O)c1ccc([C@H]2c3[nH]c4ccccc4c3C[C@H](C(=O)OC)N2C(=O)CCl)cc1 [RSL3],0.213,0.375
CC1=C(/C=C/C(C)=C/C=C/C(C)=C/C=C/C=C(C)/C=C/C=C(C)/C=C/C2=C(C)C(=O)[C@@H](O)CC2(C)C)C(C)(C)C[C@H](O)C1=O [Astaxanthin] + COC(=O)c1ccc([C@H]2c3[nH]c4ccccc4c3C[C@H](C(=O)OC)N2C(=O)CCl)cc1 [RSL3],0.562,0.689
CN(C)c1cccc(-c2c3c(=O)n(-c4ccccc4Cl)[nH]c3cc(=O)n2C)c1 + COC(=O)c1ccc([C@H]2c3[nH]c4ccccc4c3C[C@H](C(=O)OC)N2C(=O)CCl)cc1 [RSL3],0.433,0.579
CC(C)(CCCCCC(O)CCCCCC(C)(C)C(=O)O)C(=O)O + COC(=O)c1ccc([C@H]2c3[nH]c4ccccc4c3C[C@H](C(=O)OC)N2C(=O)CCl)cc1 [RSL3],0.288,0.337
CN(CCOc1ccc(CC2SC(=O)NC2=O)cc1)c1ccccn1 (configuration not stated) [Rosiglitazone] + COC(=O)c1ccc([C@H]2c3[nH]c4ccccc4c3C[C@H](C(=O)OC)N2C(=O)CCl)cc1 [RSL3],1.26,0.646
CC1(C)C[C@H]2C3=CC[C@@H]4[C@@]5(C)CC[C@H](O)[C@@](C)(CO)[C@@H]5CC[C@@]4(C)[C@]3(C)C[C@H](O)[C@@]2(CO)[C@@H](O)[C@@H]1O [Gymnemagenin] + COC(=O)c1ccc([C@H]2c3[nH]c4ccccc4c3C[C@H](C(=O)OC)N2C(=O)CCl)cc1 [RSL3],0.571,0.657
CC[C@H]1[C@@H](O)[C@@H]2[C@H](CC[C@]3(C)[C@@H]([C@H](C)CCC(=O)O)CC[C@@H]23)[C@@]2(C)CC[C@@H](O)C[C@@H]12 [Obeticholic Acid] + COC(=O)c1ccc([C@H]2c3[nH]c4ccccc4c3C[C@H](C(=O)OC)N2C(=O)CCl)cc1 [RSL3],0.513,0.543
CC(C)(Oc1ccc(C(=O)c2ccc(Cl)cc2)cc1)C(=O)O [Choline Fenofibrate] + COC(=O)c1ccc([C@H]2c3[nH]c4ccccc4c3C[C@H](C(=O)OC)N2C(=O)CCl)cc1 [RSL3],0.469,0.692
CC1CC(OC(=O)C(O)c2ccccc2)CC(C)(C)C1 (configuration not stated) [Cyclandelate] + COC(=O)c1ccc([C@H]2c3[nH]c4ccccc4c3C[C@H](C(=O)OC)N2C(=O)CCl)cc1 [RSL3],0.808,0.638
